Laboratory results: paper PMC4336329 (PLoS ONE, 2015)
Screen size: about 310,000 compounds; about 14,000 (4.5%) showed an effect of 50% or more. Effects have a minus sign here. Many of the other results were omitted from the sample, so strong results are more common in it than they were.

The compounds below were run against human ether-à-go-go-related gene (hERG) potassium channel (human, UniProt Q12809) (assay: primary screen, population patch clamp on CHO cells stably expressing hERG; higher = less effect of the substance).
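Note: peak tail current of the secondary pulse compared with the same well before compound.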

human ether-à-go-go-related gene (hERG) potassium channel, sequence (Q12809 whole entry, looked up): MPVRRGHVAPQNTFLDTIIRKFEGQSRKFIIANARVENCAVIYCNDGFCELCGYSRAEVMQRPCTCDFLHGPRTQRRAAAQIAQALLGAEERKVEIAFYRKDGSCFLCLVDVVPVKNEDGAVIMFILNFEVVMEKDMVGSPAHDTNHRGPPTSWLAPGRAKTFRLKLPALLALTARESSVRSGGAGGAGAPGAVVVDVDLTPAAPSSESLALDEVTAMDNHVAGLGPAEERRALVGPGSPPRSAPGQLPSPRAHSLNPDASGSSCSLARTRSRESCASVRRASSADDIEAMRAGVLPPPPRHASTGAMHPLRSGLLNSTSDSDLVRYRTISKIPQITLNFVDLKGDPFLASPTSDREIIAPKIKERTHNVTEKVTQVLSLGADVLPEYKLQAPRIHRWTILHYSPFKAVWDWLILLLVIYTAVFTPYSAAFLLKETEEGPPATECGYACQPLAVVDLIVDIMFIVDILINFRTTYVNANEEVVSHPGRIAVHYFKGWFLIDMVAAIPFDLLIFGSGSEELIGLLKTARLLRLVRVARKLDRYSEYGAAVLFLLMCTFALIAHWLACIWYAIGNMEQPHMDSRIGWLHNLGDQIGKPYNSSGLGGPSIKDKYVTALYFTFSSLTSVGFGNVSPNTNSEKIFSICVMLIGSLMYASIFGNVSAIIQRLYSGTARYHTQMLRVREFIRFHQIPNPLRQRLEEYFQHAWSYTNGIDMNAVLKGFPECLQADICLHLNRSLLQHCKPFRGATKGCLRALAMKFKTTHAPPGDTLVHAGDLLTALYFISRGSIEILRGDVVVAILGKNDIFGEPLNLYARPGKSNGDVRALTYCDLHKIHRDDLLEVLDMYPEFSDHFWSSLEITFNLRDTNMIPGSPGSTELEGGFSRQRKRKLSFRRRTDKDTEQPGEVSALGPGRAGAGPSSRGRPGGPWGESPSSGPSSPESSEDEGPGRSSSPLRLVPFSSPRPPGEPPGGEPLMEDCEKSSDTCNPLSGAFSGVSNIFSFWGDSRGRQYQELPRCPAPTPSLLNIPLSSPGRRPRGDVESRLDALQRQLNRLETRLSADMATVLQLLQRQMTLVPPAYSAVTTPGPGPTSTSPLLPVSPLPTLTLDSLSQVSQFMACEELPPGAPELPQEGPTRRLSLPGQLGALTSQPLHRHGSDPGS

SMILES	hERG current change (%, negative = inhibition) at 10uM
C=CCn1c(SCC(=O)CC(=O)OCC)nc2cc(C(=O)N3CCC(C(N)=O)CC3)ccc2c1=O	13.7%
Clc1ccccc1OCCCCN1CCCCC1	-8.1%
O=C(c1csc2c1CCCC2)N1CCN(c2ccccc2)CC1	-14.8%
CCC1(C)Cc2ccccc2-c2c1c(=O)n(-c1ccc(C)cc1)c1nnnn21 (stereo not shown)	2.8%
CC(=O)Nc1ccc(S(=O)(=O)Nc2ccc3c(c2)OCCO3)cc1Cl	15.5%
O=C(Nc1ccccn1)C1CCN(C(=O)c2ccc(F)cc2)CC1	3.81%
CCN(CC)c1ccc(/C=N/NC(=S)NCc2ccccc2)c(O)c1	12%
COc1cc(Cl)c(CN2CCCC(CO)(Cc3cccc(Cl)c3)C2)cc1OC (stereo not shown)	-45.6%
COc1ccc(CCN(C)C2CC(=O)N(c3ccccc3)C2=O)cc1OC (stereo not shown)	-5.77%
CCN1CCN(c2ccc(S(=O)(=O)N3CCCCC3)cc2NC(=O)/C=C/c2ccc(OC(F)F)cc2)CC1	-50.2%
O=S(=O)(Cc1ccccc1)NCC1CCCN(Cc2ccc(F)c(F)c2)C1 (stereo not shown)	-44.2%
O=C(CSc1ccccc1)Nc1nnc(C2CC2)s1	16.9%
CN(Cc1ccccc1O)CC1CCCN(CCc2ccc(Cl)cc2)C1 (stereo not shown)	-76.1%
S=C(c1ccc(-c2cccc(Cl)c2)o1)N1CCCCC1	21.7%
Cc1c(Br)c([N+](=O)[O-])nn1CCCC(=O)NC(C)c1ccccc1 (stereo not shown)	-16.2%
COc1cc2nc(Nc3cccc(F)c3)nc(N)c2cc1OC.Cl	-17.7%
O=C(C1CCCN(S(=O)(=O)c2ccc(Br)cc2)C1)N1CCN(Cc2ccccc2)CC1 (stereo not shown)	-55.1%
Cc1nn(C)cc1C(C)Nc1nc2nonc2nc1N1CCCCC1 (stereo not shown)	0.196%
CCOC(=O)c1ccccc1NC(=O)COC(=O)c1ccccc1C(=O)N(C)c1ccccc1	-23.5%
COc1ccc(CCNC(=O)CCS(=O)(=O)c2ccc3c(c2)NC(=O)CO3)cc1OC	14.5%
COc1ccc(C(=O)C(CCCCC(CN(C)C)C(=O)c2ccc(OC)cc2)CN(C)C)cc1.Cl (stereo not shown)	-2.07%
COc1ccc(C(=O)Nc2ccc(NC(=O)C(C)C)nc2)cc1	18.9%
O=C(CNS(=O)(=O)c1ccc(F)cc1)N1CCN(c2ccccc2)CC1	-11.7%

SMILES	hERG current change (%, negative = inhibition) at 10uM
O=C(CN(Cc1ccc(F)cc1)C(=O)CCC(=O)Nc1nccs1)NCc1ccc(F)cc1	-50.5%
O=C(N/N=C/c1cccnc1)c1cc(Br)ccc1O	30.5%
CCOC(=O)C1(Cc2cccc(F)c2)CCN(Cc2ccc(COC)o2)CC1	-23.5%
O=C(OCc1cncs1)c1ccccc1Cl	6.6%
COc1ccc(OC)c(S(=O)(=O)N/N=C(/C)c2c[nH]c3ccccc23)c1	14.1%
Cc1nc2ccccc2c(=O)n1-c1ccc(Cl)cc1Cl	-0.324%
OCCN=C1CCCc2c1[nH]c1ccc(Br)cc21	6.45%
CCCCOC(=O)Cn1c(=O)n(CC(=O)OCCCC)c2ccccc21	-33.9%
Cc1ccc(C)c2[nH]c(=O)c(CN(CCCN(C)C)C(=O)NCc3ccccc3)cc12	-52.2%
CN(C(=O)COC(=O)/C=C/c1cn(-c2ccccc2)nc1-c1ccc2c(c1)OCCO2)C1CCS(=O)(=O)C1 (stereo not shown)	-3.86%
CSCCC(NC(=O)c1ccco1)C(=O)NCC(c1ccccc1)N(C)C (stereo not shown)	-9.02%
Cc1ncc([N+](=O)[O-])n1CCOC(=O)NC(Nc1ccc(F)cc1)C(Cl)(Cl)Cl (stereo not shown)	-54.6%
CN(C)C(=O)N1CCNCC1.Cl	12.8%
CCOC(=O)C1CCCN(C(=O)c2cnn3c(C(F)F)cc(-c4ccc(C)cc4)nc23)C1 (stereo not shown)	-38.4%
COc1ccc(/C=N/OCC(=O)N2CC3(C)CC2CC(C)(C)C3)cc1 (stereo not shown)	-56%
Cc1nn(C)cc1CN1CCCC(C(=O)c2ccc(-c3ccccc3)cc2)C1 (stereo not shown)	-45.4%
Brc1ccccc1CNCCc1ccc2c(c1)OCO2	0.404%
CN(C)CCNC(C(=O)Nc1cccc(C(F)(F)F)c1)c1ccccc1.O=C(O)C(=O)O (stereo not shown)	-56.7%
Cc1nc2ccc(C(=O)Nc3ccccc3Cl)cc2s1	10.5%
Clc1ccc(-c2cc(C3CCNCC3)[nH]n2)cc1	-3.21%
COc1ccccc1CCNC(=O)NC1CCCCC1	-12.1%
COc1ccccc1N1CCN(C(=O)/C=C/c2ccc3c(c2)OCO3)CC1	-10.5%
CCCCC(=O)Nc1cccc(NC(=O)c2ccc3c(c2)OCO3)c1	6.43%
